In PubChem BioAssay AID1508600 (Functional Genomics Laboratory (NCATS/FGL), 2020) one finds z-score data, which are given here for 107 sequences.

About 3,700 (7%) of roughly 53,000 sequences were called active. The sample as a whole holds a higher share of actives than the screen did. Values without a mark were called inactive.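 The calls were made as follows: active = gene knockdowns whose robust z-score for IL-1 alpha signal is at least 2 or at most -2, so actives lie on both sides; inactive = the rest.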

The assay in a line: Components of the Cytosolic LPS Sensing Pathway: Gene Identification via Genome-wide siRNA Screen.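 Also: robust z of the log signal after scaling to non-targeting control siRNA wells of the plate.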 As to conditions: RAW264.7 macrophages, IL-1a HTRF, actives lie on both sides, screened at 100 nM (by protocol), cells primed 5 h with Pam3CSK4 first. A digest of the protocol:
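IL-1a HTRF of supernatants after 24 hour LipidA transfection of Pam3CSK4-primed (5 hours) RAW264.7 cells, 48h post-siRNA transfection (100 nM). Scores: percent of plate negative-control median, then log-based robust z-score.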
With GGUAUACACAUGAAAACCATT against Ccdc137, the z-score was -0.548. In the case of GCACAGUAGUUCUUGCAUCTT against Olfr891 it was 0.13; in that of GGGCUCGUUAAUCUUUUACTT against Nop10, 0.753; in that of CCUAUGCUAUGUAGUUUAATT against Adam21, 5.58 (active). As for GGGACGAUGUCACUAUUAATT against Myrip, the figure is 1.31; as for GGAAUUUGUGAAAAGAAGUTT against Aldh1a2, -0.923. For the sequence GGCGAUGGAAAGACUGCACTT against Hus1b, the z-score was 0.311. For GCUCAGGCAAGACUCAUUGTT against Trim45, the z-score is -0.57.

In the case of GCCAACCAGGAUUUUACAATT against Fga, the z-score is 0.463. For the sequence GGGACUCUUCUACGAGUUUTT against Lims2, the z-score was 0.836. As for GCACUUUGGCAUAUUUUCATT against Slc6a15, the figure is -0.391; as for GGAGCUGAGGGAACCUUGUTT against Slc35c1, -2.67 (active); as for CCUUCACCUGGCUAUUAGATT against Kif12, -0.14. Regarding GGUCUCCAUCACAUUCAAGTT against BC024139, the z-score was 1.19. In the case of GGCCUUUUCCAUAAACUUUTT against Ddx60 it was 0.873; in that of GCUCGGUUAAGAGCCCAUGTT against Pabpn1l, -2.11 (active); in that of GCAGUCGCUUUGUUUUAUATT against Olfr1204, -0.225.

In the case of GCAACGAAGUGAAUUUGUUTT against Epha5, the z-score is -0.139. As for GGAUUUUAAACAAAAGACCTT against Stard13, the figure is 0.718; as for GGUAUGAUGAACAGUCCAGTT against Ep300, -2.35 (active); as for GAUGAUUGACGACAUGGAATT against Rgs9bp, 0.656. As for GGUCAUUCUUAAUUGUUCATT against Kpna6, the z-score was 0.939. As for GGAAGUAGGAUGAUGUUGGTT against Hmga1, the figure is -2.08 (active); as for GCCAGGUGUGGUGACUCAUTT against Tprkb, 0.584; as for GGCUCUGGAAAAGAACAACTT against Sds, 1.52. As for GGAAGUGCUUUGAAGAAGATT against Strip2, the figure is 1.21; as for GCCUUAGGCAUUUAGAUUUTT against Zbed4, 1.33. In the case of GGAAGAAAGAGUGUAUCAATT against Idi2 it was 0.487; in that of CCUCUGGAUCUACGAGCUGTT against Odf4, -0.00669. Regarding GGAGAUUAUCACAACUAUUTT against Sash3, the z-score was 0.845. In the case of GGAUAUGAAACAAUAACAGTT against Arid5b it was -0.349; in that of GGUCAUCGUGUGCAACCUCTT against Zcchc3, -3.24 (active); in that of GUGUAGCUCUUCACAGUUATT against Fgf2os, 0.673.

As to GGAGAACAAAGAUUUCGUGTT against Lhfpl4, the z-score is -0.897. GCUUAGAGCUUCAUAUAGCTT against Tlr12: the z-score was -0.367. As for GGAGGCUUUUCAGACCAAGTT against 3830406C13Rik, the figure is 0.334; as for GGCCUGGAGGACUUUAUAATT against Cyp2a4, -1.13. On to GGGAAAUUUACAGAAAGUGTT against Igtp, for which the z-score is 0.956. Regarding GGAGAGACAUCCAAAAGUATT against H60a, the z-score is 0.658. As for GCCGUAAGCUAGGAUCUGGTT against 1700065D16Rik, the figure is 0.787.

Take GCAUGAGUUAGACCAUAAUTT against Phf12: the z-score was -2.59 (active). As for GCUGUUAGACCUCUUGAUUTT against Olfr1164, the figure is 0.0632; as for GGUCUGUCUCGUCUACAAUTT against Gstm1, 2.98 (active).

Take GGCCAGAGACUGCCUGAUUTT against Acaa1b: the z-score is 0.225. Consider CCUCAUUCAAGAAACCUCATT against Comtd1, for which the z-score is -1.13. As for GGUAAUGAGACGCGGUUUATT against Ina, the figure is 0.202; as for GGACCAAGUGGAAGAAGCATT against Nkx1-2, -2.02 (active). GGACUUCAAGGAUAGUGAGTT against Osm: the z-score is -1.13. As for GCCUGGUUACAGCAUUAACTT against Rimkla, the z-score is -1.75. As for GGAGUGUGUAAAGACAUAATT against Rnase2a, the figure is -0.685; as for CUCCGACCAUACUGGAAGATT against Arpp21, -0.406; as for GCUUGAUGGUAAAAAGGUUTT against Atl1, -1.18. In the case of GGGCAUUGGUGACUUUGAATT against Hrob it was -2.11 (active); in that of “CCGAAAUGUGUGUUUUAAATT against Vapb”, 1.57; in that of GGGAGAAGAAUUUGAACAGTT against Ak1, 0.557.

On to GGUAUAUUGUGCCAGCACATT against Olfr705, for which the z-score was 0.00345. As for “GGAUACGAAAACGACUGCATT against Pdpr”, the figure is 2.05 (active); as for GGACAGUUCAGAACAAAUUTT against Ccbe1, -0.168. As for GGCCUACCACCUUCAGAAGTT against Rpl37, the figure is 2.01 (active); as for GGACUUGAACAACUUACAATT against Plcb1, 2.37 (active). For the sequence GGGAGAAAAGGGUCAAAAATT against Marco, the z-score is 0.819. Consider GCUGCUAUCCAGAAGGUAUTT against Egr2, for which the z-score is -2.04 (active). In the case of GGAGUUCCUAUUUAAUCCCTT against Hoxb8, the z-score was -0.419.

With GGAGCAAAAUUCACAGUCUTT against Bcl7a, the z-score was -0.25. In the case of GGGAUGCUUUGUUGCUGUUTT against Olfr836 it was 0.296; in that of GGAUGUGAUUGAUAUUGAATT against Cul7, 1.63; in that of GGAUAUCCGUGAGAUUUCATT against Timm9, 3.7 (active). In the case of GGAAUAUCCAGUAUUGAUUTT against Cd180 it was -0.396. As for GCUGUUAACUAUCUGGAUATT against Prokr1, the figure is 0.59; as for GGUGAAUGCAAGAUCACCUTT against Myl1, 0.343. In the case of GGAACAAGGCUUUUUCCACTT against Olfr481, the z-score was 0.566.

Regarding GGACAAGGAGUAUUAUGUGTT against Nrxn3, the z-score was -0.372. In the case of GGUCACUCGGUUCACAAAATT against Bid it was -0.731; in that of GCACUCGAAUUUCUUUACUTT against Slc23a2, 2.22 (active). As for GGAAGCAUCUCAUUAUUCATT against Lamp2, the figure is 0.0306; as for GGCCAUGAAUAUGGAGUCCTT against Cptp, 0.623; as for GGGAAGCCUUUCUUGUCAGTT against Vmn1r40, -0.847. In the case of CCCUCAAGGCUGAUAAACATT against Il17b it was -2.26 (active). As for GGUGAAGAAAGCACUAGUUTT against Olfr979, the z-score was -0.873. In the case of GCUCCAUCUACAAACAAUGTT against Gpr37l1 it was 1.53; in that of GCCGACCACAGUACAAGACTT against Bivm, 1.08; in that of GGAUAGACAGAAAUUCUCATT against Flot1, 1.43. In the case of GCAAGUAGCAUCUCUGAUUTT against Nfs1 it was 1.03; in that of CCAUCCUCCUACUCGUUAGTT against Vmn1r233, 2.03 (active); in that of GGUUAAUUCCAACAAAGCATT against Orc4, -0.529. In the case of CGCAUACAUCAGGUCACUATT against Katnb1 it was -0.74; in that of CGAAUGCUUAUUUAGGUUGTT against Kpna4, -0.387; in that of GGAUCAGUAGCAUUAACAATT against Tcf7l2, 0.414. Regarding CCUAGAUUCUGAAUUCGAATT against Pdzd8, the z-score was -1.09. In the case of GGCAUCGAGAUUUAAUUGATT against Usp27x it was -0.179; in that of GCCAUGAUACCUUGUUAUUTT against Plppr5, 1.08; in that of GGAGGGACAUGGAGAUUACTT against Ptpn18, 3.15 (active). In the case of “GCACUAAAGGGCUUUUCAUTT against Serping1” it was 0.912. As for GGGUUUGAACUGGUGAUUGTT against Cenpp, the figure is -0.525.

Regarding CCCAUCUGUUUGAGUGUAUTT against Ms4a1, the z-score was -0.305. As for GCUGUUGGUUUCUACUCACTT against Adam21, the figure is -0.0536; as for CCAAGUUCGUGACAAACAUTT against Trpv1, -0.0275; as for CCAAUCCAAACGAAGUUAATT against Rgs9, -0.977. As for CCUAAUGGAAGGGAAGCCATT against Cox19, the z-score is -2.06 (active). In the case of GGUAAUUUGUAAGGAACCCTT against Rpusd2 it was -0.881; in that of CGAUUCCAACAAGAAAGUGTT against Togaram2, 0.649; in that of GGAACUUAUAUCUGCGCCATT against Gprin3, 0.868. With GGCAAGGACUCCAAGGACATT against Wdr45, the z-score was -1.31. On to GGACAAUUACAUCCAGCCUTT against 2610528J11Rik, for which the z-score is -2.11 (active). Turning to GCCCUUGCACUAUUUUUCCTT against Olfr1218, the z-score is 0.902. As for “GGACAUCUGUGUUAAAUUUTT against Npy1r”, the figure is -0.47; as for GGAAACAAAAGGAUUUCUGTT against Fbxl13, 1.24.
